# Results filed as inconclusive are left out. Activity calls are given as the source filed them. The call rests on the fitted dose curve; in most records, active means well fitted cell-killing curve with a large enough effect; inconclusive means small, poorly fitted or top-dose-only effect, or effect the other way; inactive means no such curve, though single readings can be large or run the other way. *1 amine or outer side, *2 acyl side, *3 side chain or, on linkers, in order; H or OH if unused. Where a SMILES comes first, the peptide text is derived from it. Bridges are numbered along the chain shown (N, C = ends). Roman numbers before positions name the chains, in order. [ ]: non-standard residue; d: D form. Actinocin(9to1) = Cc1c2oc3c(C)ccc(C(=O)[*:1])c3nc-2c(C(=O)[*:2])c(N)c1=O; NMeV = CN[C@H](C(=O)O)C(C)C; Sar = CNCC(=O)O
# System: JEG-3
# Test: Confirmatory qHTS for gynecologic anti-cancer compounds from libraries of approved drugs and bioactive compounds; further: nearly all actives have a fitted effect of over 55% in size
# Details: gynecologic cancer cell panel viability, ATPlite luminescence, 48 h; series mostly up to 57.6 µM
# How it was run: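 ATPlite luminescence read-out of cell viability; IC50 from 11-point 1:3 titrations, 57.5 uM to 0.977 nM, 48 h compound exposure at 37 C, 5% CO2. Cells seeded at 1,000/well 16 h before dosing.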
# On the % scale 0 is the no-effect control and ±100 the full control effect; potency means the concentration at half of the fitted maximal effect.
Compound,Potency,"activity change, negative = viability loss"
CN1CCN(Cc2ccc(NC(=O)Nc3ccc(Oc4cc(NC(=O)C5CC5)ncn4)cc3)cc2C(F)(F)F)CC1,0.243 µM (active),–
Nc1ccccc1NC(=O)c1ccc(CNc2nccc(-c3cccnc3)n2)cc1,2.17 µM (active),–
O=C1N(c2ccccc2)c2ccccc2C1(Cc1ccncc1)Cc1ccncc1,inactive,–
C1CCC(C(CC2CCCCN2)C2CCCCC2)CC1 (configuration not stated),27.3 µM (active),–
COc1cc2c(c(OC)c1OC)-c1ccc(OC)c(=O)cc1[C@@H](NC(C)=O)CC2,0.178 µM (active),–
CC(=O)c1cnc2ccc(-c3cc(Cl)c(O)c(Cl)c3)nc2c1NC1CCC(CN(C)C)CC1 (configuration not stated),0.627 µM (active),–
CN1C(=O)C(Cc2c[nH]c3ccccc23)NC1=S (configuration not stated),inactive,–
COc1cc2nccc(Oc3ccc(NC(=O)C4(C(=O)Nc5ccc(F)cc5)CC4)cc3)c2cc1OC,10.9 µM (active),–
CCCC(Nc1nc(-c2ccc(NC(=O)NCC)c(OC)c2)ncc1C)c1cccnc1 (configuration not stated),0.153 µM (active),–
CC[C@@]1(O)C(=O)OCc2c1cc1n(c2=O)Cc2c-1nc1ccccc1c2/C=N/OC(C)(C)C,0.0217 µM (active),–
C[C@]12CCC(=O)C=C1[C@@H]1C[C@@H]1[C@H]1[C@@H]3[C@@H]4C[C@@H]4[C@@]4(CCC(=O)O4)[C@@]3(C)CC[C@@H]12,inactive,–
NC(=O)c1cccc2cn(-c3ccc([C@@H]4CCCNC4)cc3)nc12,inactive,–
Cc1nc(N)sc1-c1ccnc(Nc2ccc(N3CCOCC3)cc2)n1,13.7 µM (active),–
Cc1ccc(C(=O)Nc2ccc(CN3CCN(C)CC3)c(C(F)(F)F)c2)cc1C#Cc1cnc2cccnn12,27.3 µM (active),–
COc1cc(N2CCC(N(C)C)CC2)ccc1Nc1ncc(Cl)c(Nc2ccccc2P(C)(C)=O)n1,15.3 µM (active),–
NC(=O)Nc1cc(-c2cccc(F)c2)sc1C(=O)NC1CCCNC1 (configuration not stated),1.22 µM (active),–

Compound,Potency,"activity change, negative = viability loss"
COc1ccccc1N1CCN(CC(O)COc2cccc3ccccc23)CC1 (configuration not stated),inactive,–
CCN(CC)CCOc1ccc(/C(=C(\Cl)c2ccccc2)c2ccccc2)cc1,89.1 µM (active),–
Cn1c(=O)c(-c2c(Cl)cccc2Cl)cc2cnc(Nc3cccc(C(=O)O)c3)nc21,inactive,–
O=C(NCC(O)CO)c1ccncc1Nc1ccc(I)cc1F (configuration not stated),inactive,–
COc1ccc2cc3[n+](cc2c1OC)CCc1cc2c(cc1-3)OCO2,3.85 µM (active),–
COc1cc2ncnc(Nc3ccc(F)c(Cl)c3)c2cc1OCCCN1CCOCC1,inactive,–
Nc1ccccc1NC(=O)c1ccc(CNC(=O)OCc2cccnc2)cc1,3.85 µM (active),–
Cn1cc(-c2ccc3ncc(Cc4ccc5ncccc5c4)n3n2)cn1,inactive,–
C[C@]12CCC(=O)C=C1CC[C@@H]1[C@@H]2[C@@H](O)C[C@@]2(C)[C@H]1CC[C@]2(O)C(=O)CO,inactive,–
"Cc1c2oc3c(C)ccc(C(=O)N[C@@H]4C(=O)N[C@H](C(C)C)C(=O)N5CCC[C@H]5C(=O)N(C)CC(=O)N(C)[C@@H](C(C)C)C(=O)O[C@@H]4C)c3nc-2c(C(=O)N[C@@H]2C(=O)N[C@H](C(C)C)C(=O)N3CCC[C@H]3C(=O)N(C)CC(=O)N(C)[C@@H](C(C)C)C(=O)O[C@@H]2C)c(N)c1=O (I: T[dV]P[Sar][NMeV] / II: T[dV]P[Sar][NMeV]; ester I:1-I:C, II:1-II:C; linker I:N-II:N via Actinocin(9to1))",1.09 µM (active),–
Cn1cnc2c(F)c(Nc3ccc(Br)cc3F)c(C(=O)NOCCO)cc21,inactive,–
O=C(CCCCCCC(=O)Nc1ccccc1)NO,2.43 µM (active),–
Cc1cnc(Nc2ccc(OCCN3CCCC3)cc2)nc1Nc1cccc(S(=O)(=O)NC(C)(C)C)c1,24.3 µM (active),–
CC[C@H](Nc1ncnc2nc[nH]c12)c1nc2cccc(F)c2c(=O)n1-c1ccccc1,–,-0.887% [at 10.6 µM] (inactive)
CCCc1nn(C)c2c(=O)[nH]c(-c3cc(S(=O)(=O)N4CCN(C)CC4)ccc3OCC)nc12,inactive,–
CCN1CCN(Cc2ccc(Nc3ncc(F)c(-c4cc(F)c5nc(C)n(C(C)C)c5c4)n3)nc2)CC1,9.68 µM (active),–

# Source: PubChem BioAssay AID1345085 (National Center for Advancing Translational Sciences (NCATS), 2018)
